Screens as filed in PubChem.
STAT3 SMM – binders of human STAT3. Small molecule microarray, His-STAT3 binding, anti-His fluorescence. P40763. 0.2% of 17,000 active. AID 624138. calls only;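 active = compounds whose four printed spots each show fluorescence over background unusually high for their array block, chance value under 7%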
mut p53 SMM – binders of human mutant p53; calls only; 0.4% of 17,000 active; small molecule microarray binding, anti-GST fluorescence; AID 624136;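 active = compounds whose four printed spots each glow above background more than chance allows, each with a p-value under 7%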
c-Myc SMM – c-Myc (human) binding. P01106. small molecule microarray, His-c-Myc binding, anti-His fluorescence. calls only. 1.5% of 17,000 active. AID 624141;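 active = spot fluorescence over background with P-value below 7% in all four replicate spots, showing protein binding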;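 note: score is binary with 100 for all four spots passing and 0 otherwise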
Target sequence (P01106 whole entry, looked up): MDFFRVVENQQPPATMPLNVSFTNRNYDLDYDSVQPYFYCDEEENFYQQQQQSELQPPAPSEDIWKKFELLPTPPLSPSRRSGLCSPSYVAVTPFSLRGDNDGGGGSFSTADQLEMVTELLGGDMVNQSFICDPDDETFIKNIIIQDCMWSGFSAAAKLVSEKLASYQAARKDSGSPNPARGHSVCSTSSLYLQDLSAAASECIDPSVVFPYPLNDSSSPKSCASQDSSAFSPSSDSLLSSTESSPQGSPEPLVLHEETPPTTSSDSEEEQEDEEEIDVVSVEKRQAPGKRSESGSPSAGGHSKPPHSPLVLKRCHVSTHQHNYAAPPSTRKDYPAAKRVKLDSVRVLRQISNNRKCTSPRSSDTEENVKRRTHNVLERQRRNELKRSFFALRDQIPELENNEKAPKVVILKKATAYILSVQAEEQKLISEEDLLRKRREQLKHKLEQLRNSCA
NFkB SMM – binders of human NF-kappa-B p105; P19838; Small molecule microarray, anti-His fluorescence binding; calls only; 1.3% of 17,000 active; AID 624139;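 active = spot fluorescence over background significantly raised, with a chance value under 7% in all four replicate spots of the compound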;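 note: probe protein is his-tagged human p50 processed subunit at 1 µg/ml; raw spot fluorescence signals with no normalization applied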
* marks the source's active call; other numbers are inactive results; i = inactive; + = active, no number. Shown are actives, neighbours in structure and some others; about 2.5% of the full set was active somewhere.

SMILES	STAT3 SMM	mut p53 SMM	c-Myc SMM	NFkB SMM
COc1ccc(S(=O)(=O)Nc2cccc3c2O[C@H](CN(C)Cc2ccc(C(F)(F)F)cc2)[C@@H](C)CN([C@@H](C)CO)C3=O)cc1	i	i	i	i
N#CCCSCc1ccc2oc(C(=O)O)cc2c1	i	i	+	i
C[C@@H]1CN([C@@H](C)CO)C(=O)c2cc(NC(=O)NC3CCCCC3)ccc2O[C@H]1CN(C)C(=O)Nc1ccc(C(F)(F)F)cc1	i	i	i	+
CC1=C(CO)C(=O)OC([C@@H](C)[C@H]2CCC3C4CC=C5C[C@@H](O[C@@H]6O[C@H](CO)[C@@H](O)[C@H](O)[C@H]6O)C[C@H](O)[C@]5(C)C4CC[C@@]32C)C1 (stereo partly specified)	i	i	i	i
COc1ccc(S(=O)(=O)Nc2cccc3c2O[C@@H](CN(C)Cc2ccc(C(F)(F)F)cc2)[C@H](C)CN([C@H](C)CO)C3=O)cc1	+	i	i	i
C[C@@H]1CN([C@@H](C)CO)C(=O)c2cc(NS(=O)(=O)c3ccccc3)ccc2O[C@@H](C)CCCCO[C@@H]1CN(C)C(=O)C1CCCCC1	+	i	i	i
Cc1nn(CC(=O)Nc2ccc3c(c2)nc(CN2CCCC2)n3C)c(=O)c2ccccc12	i	+	+	i
C[C@@H]1CCCCO[C@H](CN(C)S(=O)(=O)c2ccccc2)[C@@H](C)CN([C@@H](C)CO)C(=O)c2cc(N(C)C)ccc2O1	i	i	i	+
Oc1ccccc1CNc1ccc2c(c1)ncn2C1CCCCC1	i	i	+	i
CSc1nc2sc3c(c2c2nnc(SCC(=O)Nc4ccccc4)n12)CCC3	i	i	i	i
CC(C)=CCn1cnc(=N)c2[nH]cnc21	i	i	i	i
N#Cc1ccc(-c2cccs2)nc1SCC(=O)Nc1sc2c(c1C#N)CCCC2	i	i	+	i
CC(C)NC(=O)N(C)C[C@@H]1Oc2ncc(C#Cc3ccc(C(F)(F)F)cc3)cc2C(=O)N([C@H](C)CO)C[C@@H]1C	i	+	+	+
COc1ccc(CSCC(N)C(=O)O)cc1Br (stereo unspecified)	i	i	i	i
N#Cc1c(C(F)(F)F)cc(-c2ccc(Br)cc2)nc1SCCC(=O)O	i	i	+	+
Cc1ccc(OCC(=O)Nc2ccccc2N2CCOCC2)cc1	i	i	i	i
COc1cc(OC)nc(NC(=O)CSc2nc3ccccc3s2)n1	i	i	i	i
Cc1cc2c(=O)n(Cc3ccco3)c(SCC(=O)N3CCc4ccccc43)nc2s1	i	i	i	i
C[C@H]1CCCCO[C@@H](CN(C)C(=O)C2CCCCC2)[C@@H](C)CN([C@@H](C)CO)C(=O)c2cc(NC(=O)c3ccncc3)ccc2O1	i	i	i	i
C[C@@H]1CCCCO[C@@H](CN(C)Cc2ccccc2)[C@H](C)CN([C@@H](C)CO)C(=O)c2cc(NC(=O)CCCN(C)C)ccc2O1	i	i	i	i
O=C(COc1ccccc1)Nc1ccc2nn(-c3ccc(Cl)cc3)nc2c1	i	i	i	i
COc1ccc(OCc2nnc3n2N=C(c2ccc(OC)c(OC)c2)C(c2ccccc2)S3)cc1 (stereo unspecified)	i	i	i	i
COCCSc1nnc(NC(=O)c2sc3ccccc3c2Cl)s1	i	i	i	i
CC1(C)CC[C@]2(C(=O)O)CC[C@]3(C)C(=CCC4[C@@]5(C)CC[C@H](O[C@@H]6O[C@H](CO)[C@@H](O)[C@H](O)[C@H]6O)[C@@](C)(CO)C5CC[C@]43C)[C@@H]2C1 (stereo partly specified)	i	i	i	i
COc1cc(-c2nnc(SCC(=O)c3ccccc3)n2-c2ccccc2)cc(OC)c1OC	i	i	i	i
SMILES	STAT3 SMM	mut p53 SMM	c-Myc SMM	NFkB SMM
CCn1ncc(Cl)c1C(=O)NCc1ccco1	i	i	i	i
C[C@@H]1CN([C@@H](C)CO)C(=O)c2cc(NC(=O)Nc3cccc4ccccc34)ccc2O[C@@H](C)CCCCO[C@@H]1CN(C)CC1CCCCC1	i	i	+	+
C[C@@H]1CCCCO[C@@H](CN(C)C(=O)Nc2ccccc2)[C@H](C)CN([C@@H](C)CO)C(=O)c2cc(NC(=O)C3CCCCC3)ccc2O1	i	+	+	+
O=C1CC(c2nc3ccccc3n2CCCOc2ccccc2)CN1c1ccccc1 (stereo unspecified)	i	i	i	i
C=CCn1c(SCC(=O)O)nnc1-c1cccc(C)c1	i	i	+	i
Cc1ccc(S(=O)(=O)N2CCC[C@H]2Cn2cc(CN3C(=O)COC[C@H]3c3ccccc3)nn2)cc1	i	+	i	i
Cc1noc(C)c1S(=O)(=O)N(C)C[C@@H]1OCCCC[C@@H](C)Oc2ccc(N(C)C)cc2C(=O)N([C@@H](C)CO)C[C@@H]1C	i	i	i	i
C[C@@H]1CN([C@@H](C)CO)C(=O)c2cc(NC(=O)Nc3ccc(F)cc3)ccc2O[C@@H](C)CCCCO[C@H]1CN(C)C(=O)Cc1ccccc1	i	i	+	+
O=C(COc1ccccc1C(=O)Nc1cccc(Cl)c1Cl)Nc1ccc(N2CCOCC2)c(Cl)c1	i	i	i	i
C[C@H]1CN([C@@H](C)CO)C(=O)c2cccc(NC(=O)Nc3ccc(C(F)(F)F)cc3)c2O[C@@H]1CN(C)CC1CC1	+	i	i	i
COc1ccc(Cn2c3ccc(Br)cc3c3nc4ccccc4nc32)cc1OC	i	i	+	i
COc1cc2c(cc1OC)CN(C(=O)[C@@H]1[C@H]3C(=O)O[C@H](c4ccccc4)[C@H](c4ccccc4)N3[C@H](c3ccc(OCCO)cc3)[C@@]13C(=O)Nc1ccc(C#CC4(O)CCCCCC4)cc13)CC2	i	i	i	+
COc1ccc(COC[C@]23N=C4Sc5ccc([N+](=O)[O-])cc5C(=O)N4[C@H](c4ccccc4O2)[C@H]3CO)cc1	i	i	i	i
Cc1ccccc1C(=O)Nc1cccc(NC(=O)COc2ccccc2Cl)c1	i	i	i	i
Cc1ccc2cccc(S(=O)(=O)N3CCC(C(=O)O)CC3)c2n1	i	i	i	i
